Compounds with a hit are over-represented: about 3.3% of the library has one in this group of screens.
SARS PLpro yeast = inhibitors of SARS-CoV papain-like protease in yeast; Potency, µM (titrated, usually from 32.9 µM), for inactives: at the highest dose activity, positive = growth rescue, most hits filed as activators; 330,000 tested, 0.19% active; S. cerevisiae expressing SARS-CoV PLpro, growth rescue; AID 485353; calls by dose curve; also: 0% is about no effect; nearly all actives have a fitted effect of over 55% in size
AmpC detergent = blocks E. coli AmpC beta-lactamase in detergent assay | AmpC hydrolysis of nitrocefin, absorbance 480 nm, 0.01% Triton | Potency, µM (highest dose often 114 µM), inactives show at the highest dose activity change, negative = inhibition, actives largely listed as inhibitors | AID 485294 | 370,000 tested, 0.041% active | P00811;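 also: 0% = no-compound wells and -100% = no-enzyme wells; nearly all actives have a fitted effect of over 25% in size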
Target sequence (P00811 whole entry, looked up): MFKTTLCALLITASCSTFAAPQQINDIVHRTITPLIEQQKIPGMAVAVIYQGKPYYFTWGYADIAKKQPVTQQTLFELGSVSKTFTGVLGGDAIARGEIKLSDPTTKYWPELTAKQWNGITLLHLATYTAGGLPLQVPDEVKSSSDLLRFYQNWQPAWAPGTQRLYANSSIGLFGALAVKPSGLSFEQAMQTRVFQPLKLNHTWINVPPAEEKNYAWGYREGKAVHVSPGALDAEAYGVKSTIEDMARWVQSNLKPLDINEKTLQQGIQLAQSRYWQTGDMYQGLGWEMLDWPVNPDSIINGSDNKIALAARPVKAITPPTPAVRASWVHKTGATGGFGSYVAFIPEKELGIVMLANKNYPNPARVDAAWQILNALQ
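AmpC (5.3 nM in the dispensed reagent) in 20 mM phosphate pH 7.0 with 0.01% (detergent screen) or 0.0001% Triton X-100 was preincubated with compounds for 15 min at room temperature. Nitrocefin was then added from an 800 uM solution, and hydrolysis was followed at 480 nm.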
RE007 growth inh = less growth of the S. pombe RE007 Vpr strain | S. pombe RE007 Vpr strain, BacTiter-Glo ATP luminescence, 24 h | Potency, µM (titrated, usually from 92.2 µM), for inactives: top-dose activity change, negative = less growth, actives largely listed as inhibitors | 360,000 tested, 0.21% active; active = well fitted falling curve with a large enough effect; inconclusive = small, poorly fitted or top-dose-only effect; inactive = no such curve, though single readings can be large or run the other way; also: % is scaled to controls: 0 for no effect and ±100 for the full control effect; nearly all actives have a fitted effect of over 50% in size
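Fission yeast strain RE007, carrying one chromosomally integrated HIV-1 vpr copy, was seeded at OD 0.01 in PMG+AL medium with 23 nL pinned compound. After 24 h at 30 °C and 99% humidity, viability was read by BacTiter-Glo luminescence.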
Sm TGR inh = S. mansoni TGR enzyme inhibition. Q962Y6. 360,000 tested, 3% active. purified TGR, DTNB reduction, TNB absorbance 405 nm. Potency, µM (top dose mostly 114 µM), for the others: at the highest dose activity change, negative = inhibition, hits mostly inhibitors; also: % is scaled to controls: 0 for no effect and ±100 for the full control effect; nearly all actives have a fitted effect of over 60% in size
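TGR 20 nM + NADPH 100 uM (dispensed conc.), cpd preinc 15 min RT; start with NADPH (500 uM addition) then DTNB (15 mM addition). Kinetic TNB absorbance, 405 nm filter. Four-parameter Hill fit across titration.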
AmpC inh no detg = inhibitors of E. coli AmpC beta-lactamase without detergent; AmpC nitrocefin hydrolysis, absorbance 480 nm, 0.0001% Triton; 330,000 tested, 0.52% active; Potency, µM (highest dose often 57.1 µM), for the others: at the highest dose activity change, negative = inhibition, actives largely listed as inhibitors; AID 485341; P00811;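 also: plate controls were no compound for no effect and no enzyme for full effect; nearly all actives have a fitted effect of over 20% in size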
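20 mM phosphate pH 7.0 + 0.01% (detergent screen) or 0.0001% Triton X-100; 5.3 nM AmpC reagent; cpd preinc 15 min RT; nitrocefin (800 uM stock) to start; A480 q20 s × 4 min; Activity was normalised to no-enzyme and no-compound control wells.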
Tb PYK inh = T. brucei pyruvate kinase inhibition; Q57TT1; TbPYK enzyme, Kinase-Glo Plus ATP luminescence, 45 min; Potency, µM (doses to about 76.8 µM), inactives show at the highest dose activity, negative = inhibition, most hits filed as inhibitors; 410,000 tested, 0.12% active; also: % is scaled to controls: 0 for no effect and ±100 for the full control effect; nearly all actives have a fitted effect of over 50% in size
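Assay buffer: 50 mM TEA pH 7.2, 100 mM KCl, 10 mM MgCl2, 0.05% BSA, 0.01% Tween-20. Pyruvate kinase from T. brucei plus substrate met compound, then ADP (130 uM final). Luminescence was read post 45 min RT.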
Starred values were filed as active, the others as inactive; ? = inconclusive; / = not tested or not shown; [ ] = remark or other dose. Unless noted, calls follow the shape of the dose curve; as a rule, active = well fitted curve in the direction sought with a large enough effect; inconclusive = small, poorly fitted or top-dose-only effect, or another doubt; inactive = no such curve, though single readings can be large; an effect the other way counts as inactive or inconclusive. Potency is read from the fitted curve at half-maximal effect.

SMILES	SARS PLpro yeast	AmpC detergent	RE007 growth inh	Sm TGR inh	AmpC inh no detg	Tb PYK inh
C[C@@H]1CN(CC(=O)Nc2ccc3c(c2)Cc2cccc(-c4cc(=O)cc(N5CCOCC5)o4)c2S3)C[C@H](C)O1	/	/	/	/	/	0.0%
Cc1ccc(-c2nc(CS(=O)CC(=O)NCCCc3ccccc3)c(C)o2)cc1 (stereo not drawn)	2.0%	-0.8%	-0.2%	35.5µM*	150.7%	-2.8%
CCc1cccc(NC(=O)c2ccc3c(c2)c(C)c(C)n3Cc2ccc(F)cc2)c1	/	-5.9%	/	8.9%	/	6.0%[15.4 µM]
Cc1cc(Cl)ccc1NC(=O)CSc1nnc(-c2ccncc2)n1Cc1ccco1	1.8%	-1.6%	-8.8%	44.7µM*	79.3%	0.0%
O=C(NC(=S)Nc1ccc2c(c1)OCCO2)c1ccco1	1.5%	0.3%	-14.8%	15.8µM*	-25.1%	-4.5%
Oc1c(C(Nc2ccccn2)c2ccccn2)ccc2cccnc12 (stereo not drawn)	?	?	?	22.4µM*	13.0%	49.9%
CC[C@H](C)[C@H](NC(=O)[C@H](CO)NC(=O)[C@H](CC(N)=O)NC(=O)[C@H](CC(C)C)NC(=O)[C@H](Cc1ccc(O)cc1)NC(=O)[C@H](CCCCN)NC(=O)[C@H](CCCCN)NC(=O)[C@@H](NC(=O)[C@H](C)NC(=O)[C@H](CCSC)NC(=O)[C@H](CCC(N)=O)NC(=O)[C@H](CCCCN)NC(=O)[C@H](CCCNC(=N)N)NC(=O)[C@H](CC(C)C)NC(=O)[C@H](CCCNC(=N)N)NC(=O)[C@@H](NC(=O)[C@H](Cc1ccc(O)cc1)NC(=O)[C@H](CC(N)=O)NC(=O)[C@H](CC(=O)O)NC(=O)[C@@H](NC(=O)[C@H](Cc1ccccc1)NC(=O)[C@@H](NC(=O)[C@H](C)NC(=O)[C@H](CC(=O)O)NC(=O)[C@H](CO)NC(=O)[C@@H](N)Cc1c[nH]cn1)C(C)C)[C@@H](C)O)[C@@H](C)O)C(C)C)C(=O)N[C@@H](CC(C)C)C(=O)N[C@@H](CC(N)=O)C(=O)O	/	/	/	/	/	13.3%
O=C1c2ccccc2-c2onc3ccc(NCc4ccco4)c1c23	-12.3%	-15.4%	28.2µM*	11.2µM*	?	-23.2%
COc1ccc(CCN(C)CC(=O)Nc2c(C)cc(C)cc2C)cc1OC	-0.8%	3.4%	17.0%	100µM*	55.0%	1.2%
CC(C)=CCc1c(O)cc2c(c1O)C(=O)CC(c1ccccc1)O2 (stereo not drawn)	/	/	-2.7%	/	/	0.1%
CCOc1ccc(N=C2NC(=O)S/C2=C\c2ccc(N(C)C)cc2)cc1	4.9%	-14.4%	0.1%	0.6%	-36.1%	1.7%
O=C(N/N=C/c1cccc(C(F)(F)F)c1)c1cc2c(s1)-c1ccccc1CC2	1.6%	-3.8%	-10.9%	2.3%	0.159µM*	-4.0%
CCS(=O)(=O)c1ncc(Cl)c(C(=O)Nc2ccccc2)n1	/	-5.9%	/	7.94µM*	/	5.7%
Cc1c2cnn(CC(=O)Nc3ccc(F)cc3F)c(=O)c2c(C)n1Cc1cccc(Cl)c1	/	-5.5%	/	-8.3%	/	2.9%
O=c1[nH]n(-c2ccc(Cl)cc2)c(=O)c(Cl)c1Cl	1.6%	0.1%	-14.8%	7.08µM*	-29.0%	1.3%
COc1ccc(-c2nc3ccccc3o2)cc1NC(=O)c1ccc(-c2cccc(Cl)c2C)o1	/	12.5%	/	1.0%	/	-2.8%
Cc1ccc(/C=N/c2sc3c(c2C(N)=O)CCCC3)o1	0.0%	-1.3%	?	22.4µM*	-26.0%	-4.9%
COc1ccc(NC(=S)Nc2ccc3nsnc3c2)cc1	-10.3%	?	-14.8%	39.8µM*	-20.7%	-3.6%
CN(C)c1ccc(-c2noc(C3CC(=O)N(c4ccc5c(c4)OCCO5)C3)n2)cc1 (stereo not drawn)	/	7.7%	/	-3.3%	/	-2.5%
COC(=O)C1C/C(=N/NS(=O)(=O)c2ccc(C)cc2)CS1 (stereo not drawn)	-1.7%	-11.3%	1.2%	12.6µM*	-19.0%	-11.1%
Cc1cccc(N=C2c3cc([N+](=O)[O-])ccc3-c3c2cc([N+](=O)[O-])cc3[N+](=O)[O-])c1	/	/	22.4µM*	/	/	-0.5%
CCN(C(=O)CSc1nc2ccccc2nc1Cc1cccc(OC)c1)c1cccc(C)c1	/	21.3%	/	4.2%	/	2.0%
CCCN1CCN(CCCNC(=O)Cn2c(-c3cccs3)cc3ccccc32)CC1	/	4.5%	/	-14.0%	/	-9.2%
CN1Cc2sc(NC(=S)NC(=O)c3ccccc3)c(C#N)c2CC1(C)C	-2.5%	3.1%	-10.5%	31.6µM*	-1.8%	-10.6%
Cc1cccc(C)c1OCc1n[nH]c(=S)o1	4.2%	0.0%	-3.6%	31.6µM*	-15.3%	?
SMILES	SARS PLpro yeast	AmpC detergent	RE007 growth inh	Sm TGR inh	AmpC inh no detg	Tb PYK inh
COc1ccc(NC(=O)C2CCN(C(=O)c3sc4nc[nH]c(=O)c4c3C)CC2)c(OC)c1	/	3.2%	/	7.9%	/	-3.0%
CCCSc1ncc(Cl)c(C(=O)Nc2ccc(S(=O)(=O)N(C)c3ccccc3)cc2)n1	/	12.0%	/	3.0%	/	4.1%
COc1ccc(OC)c(-c2csc(NC(=O)COC(=O)c3ccc(NC(=O)CC#N)cc3)n2)c1	1.4%	?	-6.7%	-3.3%	25.1µM*	-2.6%
COc1cc(-c2noc(-c3cc(C)[nH]n3)n2)cc(OC)c1OC	/	4.0%	/	4.6%	/	-5.5%
Cc1ccc(-n2c(O)c(/C=N/c3ncn[nH]3)c3ccccc3c2=O)cc1	-4.7%	-6.9%	10.6%	-15.0%	-16.3%	-9.7%
O=S(=O)(c1ccc(Cl)c(NC(=S)Nc2cccc(O)c2)c1)N1CCOCC1	8.9%	2.3%	5.1%	11.2µM*	-33.9%	5.2%
CCN(C(=O)COC(=O)c1cc(-c2cccs2)nc2ccccc12)C1CCS(=O)(=O)C1 (stereo not drawn)	0.6%	?	-4.1%	-9.9%	27.5%[11.4 µM]	0.7%
Cc1ccc(/C=C2\SC(=S)N(/N=C/c3cc([N+](=O)[O-])ccc3O)C2=O)o1	3.3%	-3.7%	?	8.91µM*	-54.4%	?
CCOC(=O)c1[nH]c(=O)[nH]c1CSCCO	-4.1%	2.6%	4.2%	-19.6%	-12.8%	-7.4%
O=C(CCNS(=O)(=O)c1ccc(Br)cc1)NC1CCCCC1	-1.5%	3.6%	6.1%	8.9%	1.6%	-9.8%
NC(N)=Nc1ccc2[nH]c3c(c2c1)C[C@@]1(O)[C@H]2Cc4ccc(O)c5c4[C@@]1(CCN2CC1CC1)[C@H]3O5	/	0.2%	?	0.794µM*	-5.0%	-43.5%
COc1ccc2[nH]c(C)c(C(=O)CN(C)C)c2c1	-1.6%	-12.6%	5.6%	39.8µM*	2.1%	4.9%
c1ccc(-c2noc(-c3ccc4ccccc4c3)n2)nc1	-13.5%	1.8%	?	-3.1%	0.2%	-18.0%
COc1ccc(C/C(C)=N/NS(=O)(=O)c2ccc(Br)cc2)cc1	0.2%	2.9%	-4.3%	22.4µM*	-45.5%	2.5%
CC(C)CN(C)Cc1c(C(=O)N2CCc3ccccc3C2)nc2ccc(Cl)cn12	-0.2%	-10.2%	-24.2%	-4.2%	67.0%	-1.5%

Screening data deposited in PubChem by National Center for Advancing Translational Sciences (NCATS).
